Screens: PubChem BioAssay, The Scripps Research Institute Molecular Screening Center
A selection: hits, their analogues and other compounds. The true share with any hit is near 2.7%.
PAFAH1B3 inh: PAFAH1B3 enzyme inhibitors, primary screen, biochemical, fluorescence polarization, human; Platelet-activating factor acetylhydrolase IB subunit alpha1 (Homo sapiens), Q15102; AID 492972, 2010; inhibition, % at 3.39 µM; hit rate 0.28% among 340,000; recombinant PAFAH1B3, FP-rhodamine probe;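 active = inhibition above the screen-wide average of all tested compounds plus 3 SD, cut at about 25% in these data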;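 also: 0% = enzyme with DMSO only and 100% = wells lacking PAFAH1B3 protein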
Target sequence (Q15102 whole entry, looked up): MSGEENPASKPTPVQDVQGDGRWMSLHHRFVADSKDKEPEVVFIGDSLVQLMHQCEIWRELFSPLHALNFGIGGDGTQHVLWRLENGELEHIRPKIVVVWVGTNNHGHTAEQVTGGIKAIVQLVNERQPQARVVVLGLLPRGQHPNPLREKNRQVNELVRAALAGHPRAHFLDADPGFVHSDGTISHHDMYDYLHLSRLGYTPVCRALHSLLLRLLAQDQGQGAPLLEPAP
pPAFAH inh: pPAFAH enzyme inhibitors, primary screen, biochemical, fluorescence polarization, human; hit rate 1.5% among 330,000; AID 463082, 2010; inhibition, % at 3.39 µM; Platelet-activating factor acetylhydrolase (Homo sapiens), Q13093; recombinant pPAFAH, FP-rhodamine probe fluorescence polarization;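 active = inhibition above the mean inhibition across the screen plus 3 SD, cut at about 25% in these data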;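 also: inhibitors block binding of the rhodamine activity-based probe so polarization drops; 0% = enzyme with DMSO and 100% = wells lacking pPAFAH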
TCR-CD3 inh: inhibitors of human TCR-CD3 interaction, primary screen, biochemical, fluorescence, TAMRA-labeled TCR probe; T-cell receptor (TCR); inhibition, % at 9.4 µM; hit rate 0.37% among 360,000; AID 651800, 2012; in the data active = inhibition above about 19%;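 also: recombinant mutant TCR 2C K166C tagged with TAMRA read by polarization; 0% = receptor in buffer alone and 100% = receptor with positive control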
PAFAH2 FP inh: PAFAH2 enzyme inhibitors, primary screen, biochemical, fluorescence polarization, human; Platelet-activating factor acetylhydrolase 2, cytoplasmic (Homo sapiens), Q99487; recombinant PAFAH2, FP-rhodamine activity probe; inhibition, % at 3.39 µM; hit rate 0.99% among 340,000;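 active = inhibition above the mean over all tested compounds plus 3 SD, cut at about 30% in these data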;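 also: inhibitors block probe labeling of enzyme so polarization drops; 0% = enzyme with DMSO and 100% = wells lacking PAFAH2 protein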
PAFAH1B2 inh: PAFAH1B2 enzyme inhibitors, primary screen, biochemical, fluorescence polarization, human. Platelet-activating factor acetylhydrolase IB subunit alpha2 (Homo sapiens), P68402. recombinant PAFAH1B2, FP-rhodamine activity probe. inhibition, % at 3.39 µM. hit rate 1.2% among 340,000;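 active = inhibition above the mean of all tested compounds plus 3 SD, cut at about 24% in these data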;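 also: 0% = enzyme with DMSO and 100% = wells lacking PAFAH1B2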
Target sequence (P68402 whole entry, looked up): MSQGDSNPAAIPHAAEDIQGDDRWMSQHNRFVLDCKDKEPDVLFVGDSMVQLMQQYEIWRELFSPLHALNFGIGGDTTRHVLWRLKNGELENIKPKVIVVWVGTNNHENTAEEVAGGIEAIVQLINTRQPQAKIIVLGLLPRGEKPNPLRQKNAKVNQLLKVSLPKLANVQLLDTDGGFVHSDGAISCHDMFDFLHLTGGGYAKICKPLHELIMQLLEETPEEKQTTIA
pPAFAH confirm: pPAFAH (PLA2G7) enzyme inhibitors, confirmation, biochemical, fluorescence polarization, human; shares compounds with pPAFAH inh; hit rate 72% among 2,300; inhibition, % at 3.39 µM; AID 463230, 2010; recombinant pPAFAH, FP-Rh probe fluorescence polarization;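 active = mean inhibition of the triplicate above the hit cutoff set for the earlier primary screen, cut at about 25% in these data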;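 also: 0% = enzyme with DMSO and 100% = wells lacking pPAFAH enzyme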
* marks the source's active call; other numbers are inactive results.

For Nc1[nH]c(C(=O)c2ccccc2)c(-c2ccc3ccccc3c2)c1C(=O)NCc1ccc(-c2ccccc2)cc1 the results were TCR-CD3 inh -0.7.
`O=C(N/N=C/c1cc(Cl)c(O)c(Cl)c1)c1cc2c(ccc3ccccc32)o1` gave PAFAH1B3 inh 21.2, pPAFAH inh 61.1*, TCR-CD3 inh 12.2, PAFAH2 FP inh 44.7*, PAFAH1B2 inh 36.4* and pPAFAH confirm 70.0*.
Screening O=C(NN=C1CCN(Cc2ccccc2)CC1)c1cc2ccccc2cc1O returned PAFAH1B3 inh 5.8, pPAFAH inh 47.2*, TCR-CD3 inh 8.9, PAFAH2 FP inh 3.6, PAFAH1B2 inh 12.7 and pPAFAH confirm 21.5.
`CCN(CC)c1ccc(N=Cc2ccc([N+](=O)[O-])o2)cc1` gave PAFAH1B3 inh 3.6, pPAFAH inh 43.1*, TCR-CD3 inh 5.5, PAFAH2 FP inh 8.9, PAFAH1B2 inh 2.7 and pPAFAH confirm 16.9.
Screening C[C@H]1CN(C(=O)OC(C)(C)C)CCN1c1ccc(N2CCS(=O)(=O)CC2)c(C#N)c1 returned TCR-CD3 inh -2.3.
`O=C(N/N=C/c1ccc(-c2ccc(S(=O)(=O)Nc3ncccn3)cc2)o1)c1cc2ccccc2cc1O` gave PAFAH1B3 inh 35.2*, pPAFAH inh 78.2*, TCR-CD3 inh 17.8, PAFAH2 FP inh 34.2*, PAFAH1B2 inh 24.9* and pPAFAH confirm 75.7*.
`CCOC(=O)c1cc(-c2ccc(/C=C3/C(=O)NC(=O)C(C#N)=C3C)o2)ccc1Cl` gave PAFAH1B3 inh 16.8, pPAFAH inh 45.7*, TCR-CD3 inh 4.7, PAFAH2 FP inh 22.1, PAFAH1B2 inh 8.1 and pPAFAH confirm 47.5*.
Screening O=C(O)C1(S(=O)(=O)c2ccc(Cl)cc2)CCC1 returned PAFAH1B3 inh 0.4, pPAFAH inh 3.6, TCR-CD3 inh -2.5, PAFAH2 FP inh -5.1 and PAFAH1B2 inh 3.9.
For CSc1ccc(COC(=O)c2cc([N+](=O)[O-])ccc2N2CCOCC2)cc1 the results were PAFAH1B3 inh 0.2, pPAFAH inh 40.3*, TCR-CD3 inh 1.9, PAFAH2 FP inh 1.2, PAFAH1B2 inh 8.2 and pPAFAH confirm 42.2*.
For CN1C(=O)[C@@]2(O[C@H]3C=CC=CN3C3=C2C(=O)CCC3)c2cccc(Br)c21 the results were TCR-CD3 inh -2.6.
`COc1ccc(NC2CCCN(C(=O)c3ccc(C)c(N4CCNC4=O)c3)C2)cc1` (stereo not given) gave PAFAH1B3 inh 4.0, pPAFAH inh 0.8, TCR-CD3 inh 3.3, PAFAH2 FP inh -1.3 and PAFAH1B2 inh 0.6.
Screening CS(=O)(=O)c1ccc(C(=O)OCC(=O)NCc2cccs2)cc1[N+](=O)[O-] returned PAFAH1B3 inh 7.6, pPAFAH inh 35.5*, TCR-CD3 inh -3.7, PAFAH2 FP inh 37.7*, PAFAH1B2 inh -2.9 and pPAFAH confirm 7.3.
CCC(=O)NC(c1cc(Cl)c2cccnc2c1O)C(C)C (stereo not given) was read as PAFAH1B3 inh 3.9, pPAFAH inh 4.0, TCR-CD3 inh 2.6, PAFAH2 FP inh 0.0 and PAFAH1B2 inh 3.7.
CCOC(=O)C1CCN(S(=O)(=O)c2ccc3c4c2CC(=O)N4CC(C)S3)CC1 (stereo not given) was read as PAFAH1B3 inh 6.7, pPAFAH inh -2.4, TCR-CD3 inh 2.2, PAFAH2 FP inh 3.6 and PAFAH1B2 inh -5.0.
Cc1cc([N+](=O)[O-])ccc1Nc1nc2ccccc2n2cnnc12 was read as PAFAH1B3 inh 3.8, pPAFAH inh 37.1*, TCR-CD3 inh -5.0, PAFAH2 FP inh -2.7, PAFAH1B2 inh 7.5 and pPAFAH confirm 5.4.
O=C(O)c1[nH]c2ccccc2c1NS(=O)(=O)Cc1ccccc1 was read as PAFAH1B3 inh -2.3, pPAFAH inh 38.5*, TCR-CD3 inh 6.7, PAFAH2 FP inh -1.7, PAFAH1B2 inh 6.6 and pPAFAH confirm 6.1.
Screening Cc1ccc2c(CC(=O)NCC3COc4ccccc4O3)coc2c1 (stereo not given) returned PAFAH1B3 inh 2.6, pPAFAH inh 36.7*, TCR-CD3 inh 5.7, PAFAH2 FP inh 2.3, PAFAH1B2 inh 10.4 and pPAFAH confirm 6.5.
For CCOc1ccc(Nc2nc(NCC3CCCO3)c3ccccc3n2)cc1 (stereo not given) the results were PAFAH1B3 inh 8.1, pPAFAH inh 67.5*, TCR-CD3 inh -1.3, PAFAH2 FP inh 4.5, PAFAH1B2 inh 7.0 and pPAFAH confirm 55.4*.
CC(C)=CCC/C(C)=C/CNC(=O)C[C@H]1C[C@H](C(=O)N2CCOCC2)[C@@]2(CCC3CCCC3)c3[nH]c4cc(CCC(=O)N(C)C)ccc4c3CCN2C1=O was read as PAFAH1B3 inh 7.2, pPAFAH inh 39.3*, TCR-CD3 inh 2.1, PAFAH2 FP inh 2.0, PAFAH1B2 inh 6.2 and pPAFAH confirm 27.3*.
Screening CC(=O)Oc1ccc(-c2nc3ccccc3c(=O)o2)cc1 returned PAFAH1B3 inh 11.0, pPAFAH inh -0.7, TCR-CD3 inh -8.9, PAFAH2 FP inh 19.3 and PAFAH1B2 inh 3.5.
For O=C(NN=C1CCCCCC1)c1cc2ccccc2cc1O the results were PAFAH1B3 inh 9.2, pPAFAH inh 57.7*, TCR-CD3 inh -1.7, PAFAH2 FP inh 5.3, PAFAH1B2 inh 5.9 and pPAFAH confirm 11.2.
CC1(C(=O)NS(=O)(=O)c2cccs2)CCN1C(=O)Cc1ccc(Cl)cc1Cl (stereo not given) was read as TCR-CD3 inh 2.8.
COc1cc([N+](=O)[O-])ccc1-c1ccc(/C=N/NC(N)=O)o1 was read as PAFAH1B3 inh 7.9, pPAFAH inh 67.1*, TCR-CD3 inh 2.3, PAFAH2 FP inh -1.1, PAFAH1B2 inh 0.1 and pPAFAH confirm -5.2.
COc1ccc(NC(=O)COC(=O)c2ccc(OCc3c(C)noc3C)cc2)cc1OC was read as PAFAH1B3 inh 0.0, pPAFAH inh 15.0, TCR-CD3 inh 7.7, PAFAH2 FP inh 27.9 and PAFAH1B2 inh -0.3.
For COc1cccc(C2=CC(=O)CC(C)(C)C2)n1 the results were PAFAH1B3 inh 9.4, pPAFAH inh 2.9, TCR-CD3 inh 1.8, PAFAH2 FP inh -3.4 and PAFAH1B2 inh 1.5.
Screening CC(=O)NC(c1ccccc1)c1cc(Cl)c2cccnc2c1O (stereo not given) returned PAFAH1B3 inh 6.5, pPAFAH inh 24.2, TCR-CD3 inh -11.4, PAFAH2 FP inh 2.4 and PAFAH1B2 inh 1.6.
COc1ccc(N(Cc2cc3cccc(C)c3[nH]c2=O)S(=O)(=O)c2ccc(Cl)cc2)cc1 was read as PAFAH1B3 inh 3.0, pPAFAH inh 0.8, TCR-CD3 inh 1.6, PAFAH2 FP inh -5.4 and PAFAH1B2 inh 0.8.
